Results as given in article PMC4336329 (PLoS ONE, 2015).
Out of some 310,000 compounds screened, about 14,000 (4.5%) showed an effect of 50% or more. The effect is printed as a negative number. The full list was thinned out, with strong results kept by preference.

Target: human ether-à-go-go-related gene (hERG) potassium channel (human, UniProt Q12809)
Assay: primary screen, population patch clamp on CHO cells stably expressing hERG; higher = less effect of the substance
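Also: peak tail current of the secondary pulse compared with the same well before compound.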

human ether-à-go-go-related gene (hERG) potassium channel, sequence (Q12809 whole entry, looked up): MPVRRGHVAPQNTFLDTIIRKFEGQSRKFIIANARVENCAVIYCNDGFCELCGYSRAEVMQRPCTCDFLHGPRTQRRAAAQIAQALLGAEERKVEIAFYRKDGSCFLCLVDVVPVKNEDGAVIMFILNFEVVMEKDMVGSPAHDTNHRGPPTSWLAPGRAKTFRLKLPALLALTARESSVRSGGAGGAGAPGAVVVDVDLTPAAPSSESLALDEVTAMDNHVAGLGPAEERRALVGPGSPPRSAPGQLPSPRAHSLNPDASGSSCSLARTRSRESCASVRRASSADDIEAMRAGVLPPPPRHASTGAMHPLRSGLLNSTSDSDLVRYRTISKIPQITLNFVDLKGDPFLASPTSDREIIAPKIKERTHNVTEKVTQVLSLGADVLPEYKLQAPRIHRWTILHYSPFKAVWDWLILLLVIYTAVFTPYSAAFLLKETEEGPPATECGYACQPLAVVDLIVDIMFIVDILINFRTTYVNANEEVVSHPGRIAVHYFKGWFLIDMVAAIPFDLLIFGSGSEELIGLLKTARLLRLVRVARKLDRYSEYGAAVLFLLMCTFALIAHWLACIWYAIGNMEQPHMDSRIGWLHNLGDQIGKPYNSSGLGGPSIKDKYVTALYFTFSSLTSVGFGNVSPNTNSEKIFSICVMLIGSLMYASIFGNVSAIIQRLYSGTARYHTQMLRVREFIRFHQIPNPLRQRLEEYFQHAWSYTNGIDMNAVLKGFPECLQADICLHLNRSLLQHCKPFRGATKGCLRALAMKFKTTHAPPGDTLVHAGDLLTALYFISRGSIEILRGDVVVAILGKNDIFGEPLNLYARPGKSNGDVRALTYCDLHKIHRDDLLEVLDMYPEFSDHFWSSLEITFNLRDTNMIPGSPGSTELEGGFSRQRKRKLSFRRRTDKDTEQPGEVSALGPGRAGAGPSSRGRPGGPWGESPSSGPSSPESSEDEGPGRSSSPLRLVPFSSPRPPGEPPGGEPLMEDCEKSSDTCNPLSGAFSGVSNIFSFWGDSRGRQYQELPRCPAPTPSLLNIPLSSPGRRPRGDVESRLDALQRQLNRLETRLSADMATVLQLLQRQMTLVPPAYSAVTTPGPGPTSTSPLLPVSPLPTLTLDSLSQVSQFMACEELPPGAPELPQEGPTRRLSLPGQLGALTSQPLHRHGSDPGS

Row | Structure (SMILES) | hERG current change (%, negative = inhibition) at 10uM [%]
1 | COc1ccc(S(=O)(=O)N2CCN(CC(=O)Nc3ccccc3OC)CC2)cc1 | -5.56
2 | O=C(Nc1nc2ccccc2s1)c1cccc(S(=O)(=O)N2CCc3ccccc32)c1 | -7.03
3 | COc1ccc(N(C)C(=O)c2cnc(N3CCN(c4ncccn4)CC3)c3ccccc23)cc1 | -11.8
4 | O=C(NNC(=O)c1cnccn1)c1ccc(Cl)cc1 | 10.1
5 | CCOC(=O)c1ccc(NC(=O)CSc2nc(=O)n(CCN3CCOCC3)c3c2CCC3)cc1 | -32
6 | C=CCNC(=O)/C(=C\C=C\c1ccccc1)NC(=O)c1ccccc1Cl | -49.7
7 | C=CCNC(=O)C1CCN(S(=O)(=O)c2ccccc2)CC1 | -2.98
8 | O=C(Cc1cccc(F)c1F)NC1CCCN(Cc2ccc(Cl)cc2)C1 (stereo not drawn) | -21.7
9 | Clc1ccc2nc(C3CCN(Cc4ccccc4)CC3)[nH]c2c1 | -73.4
10 | CCC(=O)Nc1cc(C(F)(F)F)ccc1N1CCOCC1 | 1.09
11 | O=C(NCc1ccco1)/C(=C/c1ccco1)NC(=O)c1ccccc1 | 4.34
12 | N#C/C(=C\c1ccc(F)cc1)C(=O)Nc1ccccn1 | 2.68
13 | COc1ccc([N+](=O)[O-])cc1NC(=O)C(C)OC(=O)C1CC(=O)N(Cc2ccco2)C1 (stereo not drawn) | -57.4
14 | Cc1cccc(CN2CCC(C(=O)Nc3ccc(Oc4cccnc4)cc3)CC2)c1 | -14
15 | CCOCCCNC(=O)C1CCN(Cc2ccc(OCc3ccccc3)c(OC)c2)CC1.O=C(O)C(=O)O | -43.3
16 | Cc1ccc(OCc2nnc(SCc3ccc(C#N)cc3)n2-c2ccc(C)cc2)cc1 | -29.6
17 | CCN1CC2([N+](=O)[O-])CC=C(Cl)C([N+](=O)[O-])(C1)C2 (stereo not drawn) | 13.9
18 | CSCCC(=O)NC1CC(C)(C)Cc2c1cnn2-c1ccccc1C (stereo not drawn) | -10.4
19 | CCC(C)C(NC(=O)C1CCC(C)CC1)C(=O)NC(C(=O)OC)C(C)C (stereo not drawn) | -0.903
20 | CC1CCN(S(=O)(=O)c2ccc(NC(=O)CCN3C(=O)C4CC=CCC4C3=O)cc2)CC1 (stereo not drawn) | -25.3
21 | COCCn1c(=O)c2c(nc3n2CC(C)CN3CCc2ccccc2)n(C)c1=O (stereo not drawn) | -56.6
22 | CCOC(=O)C1CCN(CCC(=O)Nc2ccccc2Cl)CC1.Cl | -19.3
23 | O=C(OCc1ccc([N+](=O)[O-])cc1)C1CC(=O)N(c2ccccc2)C1 (stereo not drawn) | -69.1
24 | CSCCC(NS(=O)(=O)c1ccc(C)cc1)C(=O)Nc1ccc(C)cn1 (stereo not drawn) | 2.68

Row | Structure (SMILES) | hERG current change (%, negative = inhibition) at 10uM [%]
25 | O=C(N1CCCCC1)N1CCN(S(=O)(=O)c2cccc([N+](=O)[O-])c2)CC1 | -15.8
26 | Oc1ccccc1-c1nc(N2CCCC2)c2ccccc2n1 | -13.2
27 | CCOc1cc(C2Nc3ccccc3C(=O)N2c2ccccc2)c(Br)cc1OCC(=O)O (stereo not drawn) | -53.8
28 | Cc1ccc(NC(=O)c2ccc(N3CCCC3=O)cc2)cc1S(=O)(=O)N1CCCCC1 | -3.33
29 | CC(=O)c1ccc(-c2nnc(CCC(=O)N(C)Cc3cccc4cnccc34)o2)s1 | -81.4
30 | CCCCOC(=O)c1ccc(NC(=O)C(=O)NCCN(CC)CC)cc1 | -73.2
31 | O=S(=O)(c1ccc(SCc2ccccc2)nc1)N1CCCCC1 | 4.03
32 | O=C(CCC1CCCC1)NCCS(=O)(=O)N1CCN(c2ccccc2)CC1 | -12.9
33 | O=C(c1ccc(N2CCN(C(=O)c3ccccc3)CC2)cc1)c1cccc(F)c1 | -74.5
34 | COc1ccc(NC(=O)CSc2nc3c(c(-c4cccs4)c2C#N)CN(C)CC3)cc1OC | 1.65
35 | Cc1cc(C)c(NC(=O)CCCOC(=O)C2=COCCO2)c(C)c1 | 16.1
36 | COc1ccc(C(NC(=O)/C=C/c2ccco2)c2ccc(OC)cc2)cc1 | -13.3
37 | NC(=O)c1cc([N+](=O)[O-])ccc1NCc1ccccn1 | -73.8
38 | CC(C)(C)c1ccc(N2C(=N)SCC2=O)cc1 | -0.538
39 | C=CCc1c(C)nc2c(-c3ccccc3)cnn2c1N1CCOCC1 | 12.3
40 | CSc1ccccc1C(=O)N1CCC(CCC(=O)NCc2ccc(F)cc2)CC1 | -12.4
41 | Cc1ccc(OCc2n[nH]c(=S)n2C2CCCCC2)cc1 | 21
42 | CCOC(=O)N1CCN(C(=O)C2CCC(=O)N(Cc3ccc(Cl)cc3)C2)CC1 (stereo not drawn) | -40.5
43 | Cc1cccc(NC(=O)CN2CCOCC2)c1C | 13.9
44 | CCn1cc(CN2CCCC(C(=O)c3sccc3C)C2)cn1 (stereo not drawn) | -27.3
45 | CCOc1ccc(S(=O)(=O)N2CCOCC2)cc1NC(=O)CN1C(=O)NC2(CCCCC2)C1=O | -17.9
46 | Cc1ccc(Cn2nnnc2CN2CCC(n3nnc4cc(C(F)(F)F)ccc43)CC2)cc1 | 2.84
47 | COCCN1Cc2cccc(C(=O)Nc3cccnc3)c2C1=O | -32.6
48 | COc1ccccc1OCc1cc(C(=O)NCc2ccc(N3CCCC3=O)cc2)no1 | 13.4

Row | Structure (SMILES) | hERG current change (%, negative = inhibition) at 10uM [%]
49 | CCC(C)NC(=S)N1CCN(C(c2ccccc2)c2ccccc2)CC1 (stereo not drawn) | -59.6
50 | CCCOC(=O)c1ccc(NC(=O)C(=O)NCCN(CC)CC)cc1 | -52.1
51 | NC(=O)CSc1nnc(-c2ccco2)n1-c1ccccc1 | 16.1
52 | Nc1[nH]nc2nc3ccccc3cc12 | 23
53 | COc1ccc(NC(=O)Cn2nnc3ccccc32)c([N+](=O)[O-])c1 | 9.14
54 | Cc1cc(OCC(=O)NCc2ccncc2)c2c3c(c(=O)oc2c1)CCC3 | -10.3
55 | Cc1ccc(S(=O)(=O)N2CCCN(C(=O)c3ccc(-n4cccn4)cc3)CC2)cc1 | -74.2
56 | COc1ccc(S(=O)(=O)Cc2ccc(C(=O)N3CCN(c4ncccn4)CC3)o2)cc1 | -16.8
57 | c1ccc(C2Nc3ccccc3-c3nc4ccccc4n32)cc1 (stereo not drawn) | -18.1
58 | CCCCCCNCc1cccc(Br)c1.Cl | -11.3
59 | Cc1ccc(S(=O)(=O)NCCCCCC(=O)NC(C)(C)CO)cc1 | 13.7
60 | COc1ccc(S(=O)(=O)N(CCC#N)Cc2ccco2)cc1OC | 17.8
61 | COc1ccccc1/C=C/C=N/NC(=O)c1cnccn1 | 13.5
62 | CCOC(=O)c1c(CSc2ccccc2)n(C)c2ccc(O)c(CN3CCOCC3)c12 | -46.3
63 | COc1ccc(-c2csc3nc(-c4ccccc4F)oc(=O)c23)cc1OC | -3.61
64 | Cc1cc(N/N=C/c2ccc([N+](=O)[O-])o2)nc2ccccc12 | 1.15
65 | COc1cc2ncc(S(=O)(=O)c3ccccc3)c(N3CCC4(CC3)OCCO4)c2cc1OC | -80.8
66 | Cc1cccc2c1N(N=O)CCC2 | -2.33
67 | COc1ccc(C(CC(=O)Nc2cc([N+](=O)[O-])ccc2OC)c2ccccc2)cc1 (stereo not drawn) | 8.82
68 | COC(=O)c1ccc(/C=N/Nc2nc3ccccc3[nH]2)cc1 | 11.4
69 | CC1(C)c2[nH]c3ccccc3c2C[C@H]2C(=O)N(N)CC(=O)N21.Cl | 19
70 | O=C(c1ccco1)N1CCN(c2ccc(F)cc2)CC1 | -0.235
71 | O=C(Nc1scc(-c2ccccc2)c1C(=O)O)c1ccco1 | -0.991
72 | COc1ccc(-n2c(=O)c(CCC(=O)N(C)Cc3ccccc3C)nc3ccccc32)cc1 | -50.4

Row | Structure (SMILES) | hERG current change (%, negative = inhibition) at 10uM [%]
73 | Cc1nn(-c2ccccc2)c(Cl)c1/C=N\NC(=O)c1cnccn1 | -5
74 | C#CCOCCOCCOCCNc1nc(N2CCN(C(=O)[C@H](CCC(=O)O)n3cc(C(N)[C@H](C)CC)nn3)CC2)nc(N2CCN(C(=O)[C@H](Cc3ccc(O)cc3)n3cc(C(N)[C@H](C)CC)nn3)CC2)n1.Cl (stereo partly drawn) | 7.62
75 | O=Cc1ccc2oc3nc4n(c(=O)c3c(=O)c2c1)CCCS4 | -35.7
76 | Cc1ccc(S(=O)(=O)N(C)C)cc1NC(=O)C1CCCCC1 | -1.12
77 | COc1ccc(NC(=O)CCN2CCCC(C)C2)cc1 (stereo not drawn) | -23.2
78 | OC(CNCC1(N2CCCCC2)CCCCC1)COc1ccc(Cl)cc1Cl (stereo not drawn) | -73.7
79 | CC(=O)N1CC(=O)Nc2ccc(C)cc2C1c1ccccc1 (stereo not drawn) | 14.7
80 | O=C(CSc1nnc(CNC(=O)c2cccs2)o1)Nc1cccc(F)c1 | 4.85
81 | CC(C)NC(=O)C(=O)NCCN1CCN(C(=O)c2ccc(C(C)(C)C)cc2)CC1 | -3.01
82 | CN1CCN(C(=O)/C(C#N)=C/c2ccc(F)cc2)CC1.Cl | 6.63
83 | CCc1c(C)nc2cc(-c3cccc(Br)c3)[nH]n2c1=O | -3.6
84 | O=C(c1ccc(C(F)(F)F)cc1)C1CCCN(Cc2cccn2-c2ncccn2)C1 (stereo not drawn) | -80.3
85 | O=C(CO/N=C/c1c(Cl)cccc1Cl)NNC(=O)c1ccc(Cl)cc1 | 8.46
86 | Cl.O=C(c1ccco1)N1CCN(C(c2ccccc2F)c2nnnn2CC2CCCO2)CC1 (stereo not drawn) | -17.2
87 | CC(CN1C(C)CCCC1C)OC(=O)c1ccc(Cl)cc1Cl (stereo not drawn) | -51.7
88 | NNC(=O)c1sccc1OCc1ccc(Cl)cc1 | 2.41
89 | COc1ccc(C(=O)NC(C)c2ccc(-n3ccnc3)cc2)c(OC)c1 (stereo not drawn) | -53.8
90 | O=C(c1cc2ccccc2o1)N1CCN=C1SCc1cccc(F)c1 | -7.82
91 | COc1cc2c(C(=O)Nc3ccc4c(c3)OCO4)cn(CC(C)C)c(=O)c2cc1OC | -2.44
92 | Cc1ccc(C)c(S(=O)(=O)Nc2cc(SCC(=O)O)c(O)c3ccccc23)c1 | 5.34
93 | O=C(C[n+]1ccc(C(=O)N/N=C/c2ccc(OCc3ccccc3)cc2)cc1)c1ccccc1.[Br-] | 1.3
